Each structure is given as a SMILES string. Active and inactive are the calls of the source. How the source made its calls: active means hit-call score of the fitted dose curve at least 0.9, where 1 is the maximum; inactive means score below 0.9.

Common to all, as to details: mRNA level, 48 h; actives raise or lower the signal
Read-out in experiment [1]: Cytochrome P450 2C19 (Homo sapiens) (UniProt P33261)
The experiment is described as follows: LTEA_HepaRG_CYP2C19: Life Technologies and Expression Analysis (LTEA) Assay for CYP2C19 using HepaRG (AID 2283482). The gist of the method:
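Transcript levels of CYP2C19 were quantified by qRT-PCR after HepaRG cells were treated for 48 hours with test chemicals up to 100 uM (eight half-log concentrations, 0.5% DMSO vehicle). Gain or loss of signal was fitted relative to DMSO.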

Read-out in experiment [2]: CYP2C8 (gene 1558)
The experiment is described as follows: LTEA_HepaRG_CYP2C8: Life Technologies and Expression Analysis (LTEA) Assay for CYP2C8 using HepaRG (AID 2283483). The gist of the method: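 HepaRG (human liver line), 48 h chemical exposure, 8-pt half-log series from 100 uM, 0.5% DMSO vehicle. Readout: CYP2C8 transcript by qRT-PCR, housekeeping-normalized. Bidirectional fit vs DMSO baseline.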

Read-out in experiment [3]: CYP2E1 (gene 1571)
The experiment is described as follows: LTEA_HepaRG_CYP2E1: Life Technologies and Expression Analysis (LTEA) Assay for CYP2E1 using HepaRG (AID 2283485). The gist of the method: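 Readout is qRT-PCR of CYP2E1 mRNA, normalized to three housekeeping genes and fitted bidirectionally against 0.5% DMSO. HepaRG cells were dosed 48 h at eight concentrations, highest 100 uM with half-log dilutions.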

Read-out in experiment [4]: CYP4A11 (gene 1579)
The experiment is described as follows: LTEA_HepaRG_CYP4A11: Life Technologies and Expression Analysis (LTEA) Assay for CYP4A11 using HepaRG (AID 2283486). Summed up:
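HepaRG, 48 h chem exposure, 8 conc (100 uM top, half-log), 0.5% DMSO vehicle; qRT-PCR readout, housekeeping-gene normalized; bidirectional curve fit vs DMSO baseline.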

Read-out in experiment [5]: Cytochrome P450 3A4 (Homo sapiens) (UniProt P08684)
The experiment is described as follows: LTEA_HepaRG_CYP3A4: Life Technologies and Expression Analysis (LTEA) Assay for CYP3A4 using HepaRG (AID 2283487). The gist of the method:
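Differentiated HepaRG cells, plated 48 h, then dosed 48 h in serum-free induction medium with 0.5% DMSO, 8 half-log concentrations up to 100 uM, duplicate. CYP3A4 mRNA by qRT-PCR, normalized to ACTB/GAPDH/POLR2A; bidirectional fit versus DMSO.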

Read-out in experiment [6]: DNA damage-inducible transcript 3 (DDIT3), DDIT3 (gene 1649)
The experiment is described as follows: LTEA_HepaRG_DDIT3: Life Technologies and Expression Analysis (LTEA) Assay for DNA damage-inducible transcript 3 (DDIT3) using HepaRG (AID 2283488). Summed up: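 Cells are human HepaRG liver cells treated for 48 h with eight half-log concentrations up to 100 uM in 0.5% DMSO. Transcript levels come from qRT-PCR normalized to three housekeeping genes, with activity fitted in both directions relative to vehicle.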

Read-out in experiment [7]: Pro-epidermal growth factor (Homo sapiens) (UniProt P01133)
The experiment is described as follows: LTEA_HepaRG_EGF: Life Technologies and Expression Analysis (LTEA) Assay for Epidermal growth factor (EGF) using HepaRG (AID 2283489). The gist of the method: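 HepaRG, 48 h dosing, 100 uM top, half-log x8, 0.5% DMSO. Readout: TaqMan qRT-PCR (Fluidigm array), housekeeping-normalized. Gain or loss of signal fit vs DMSO.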

Read-out in experiment [8]: Early growth response protein 1 (EGR1) transcription factor, EGR1 (gene 1958)
The experiment is described as follows: LTEA_HepaRG_EGR1: Life Technologies and Expression Analysis (LTEA) Assay for Early growth response protein 1 (EGR1) transcription factor using HepaRG (AID 2283490). The gist of the method: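 HepaRG, 48 h exposure, 8-pt half-log series from 100 uM, 0.5% DMSO vehicle; EGR1 transcript by TaqMan qRT-PCR (Fluidigm array), housekeeping-normalized; bidirectional fit relative to DMSO baseline.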

Read-out in experiment [9]: Ezrin (EZR), EZR (gene 7430)
As to the kind of experiment: LTEA_HepaRG_EZR: Life Technologies and Expression Analysis (LTEA) Assay for Ezrin (EZR) using HepaRG (AID 2283491). The gist of the method:
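EZR transcript levels came from Fluidigm qRT-PCR and were normalized to three housekeeping genes after 48 h chemical exposure of HepaRG cells. Dosing used an 8-point half-log series with a 100 uM top concentration in 0.5% DMSO, tested in duplicate; both directions were fitted versus vehicle.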

Read-out in experiment [10]: Cytochrome P450 3A7 (Homo sapiens) (UniProt P24462)
As to the kind of experiment: LTEA_HepaRG_CYP3A7: Life Technologies and Expression Analysis (LTEA) Assay for CYP3A7 using HepaRG (AID 2283492). The gist of the method: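 Human HepaRG liver cells, 48 h post-plating, switched to serum-free induction medium and exposed in duplicate for 48 h. Dosing: 100 uM top, half-log dilutions, 8 points, 0.5% DMSO vehicle. Read-out: CYP3A7 mRNA, gain or loss fitted against DMSO baseline.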

Read-out in experiment [11]: CYP3A5 (gene 1577)
The experiment is described as follows: LTEA_HepaRG_CYP3A5: Life Technologies and Expression Analysis (LTEA) Assay for CYP3A5 using HepaRG (AID 2283493). Summed up: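 Human HepaRG hepatic cells receive 48 h chemical treatment at eight concentrations (half-log steps from 100 uM) in 0.5% DMSO. Expression of CYP3A5 is quantified by Fluidigm qRT-PCR and normalized to three reference genes.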

Read-out in experiment [12]: Fatty Acid-Binding Protein 1 (FABP1), FABP1 (gene 2168)
The experiment is described as follows: LTEA_HepaRG_FABP1: Life Technologies and Expression Analysis (LTEA) Assay for Fatty Acid-Binding Protein 1 (FABP1) using HepaRG (AID 2283494). The gist of the method: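 qRT-PCR readout of FABP1 transcript (normalized to three housekeeping genes) after 48 h chemical exposure of HepaRG cells; eight concentrations, half-log steps, max 100 uM, 0.5% DMSO vehicle; gain or loss fitted relative to DMSO baseline.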

Read-out in experiment [13]: Cytochrome P450 4A22 (Homo sapiens) (UniProt Q5TCH4)
The experiment is described as follows: LTEA_HepaRG_CYP4A22: Life Technologies and Expression Analysis (LTEA) Assay for Cytochrome P450 4A22 (CYP4A22) using HepaRG (AID 2283495). The gist of the method:
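Readout is CYP4A22 transcript induction or loss, quantified by qRT-PCR and normalized to ACTB, GAPDH and POLR2A. Human HepaRG cells receive test chemicals for 48 h at eight half-log concentrations from 100 uM in 0.5% DMSO.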

Read-out in experiment [14]: Cytochrome P450 7A1 (Homo sapiens) (UniProt P22680)
The experiment is described as follows: LTEA_HepaRG_CYP7A1: Life Technologies and Expression Analysis (LTEA) Assay for Cytochrome P450 7A1 (CYP7A1) using HepaRG (AID 2283496). The gist of the method:
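HepaRG, 48 h exposure, 8-pt half-log series from 100 uM, 0.5% DMSO vehicle, duplicates. Readout: TaqMan qRT-PCR mRNA vs three housekeeping genes; bidirectional curve fit against DMSO baseline.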

Read-out in experiment [15]: Glutathione S-Transferase (GSTA2), GSTA2 (gene 2939)
The experiment is described as follows: LTEA_HepaRG_GSTA2: Life Technologies and Expression Analysis (LTEA) Assay for Glutathione S-Transferase (GSTA2) using HepaRG (AID 2283497). The gist of the method: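 qRT-PCR readout of GSTA2 transcript, normalized to three housekeeping genes, fitted bidirectionally against 0.5% DMSO baseline. Differentiated HepaRG cells received compound for 48 h at 8 concentrations (top 100 uM, half-log steps).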

Read-out in experiment [16]: Glutamate-cysteine ligase catalytic (GCLC), GCLC (gene 2729)
As to the kind of experiment: LTEA_HepaRG_GCLC: Life Technologies and Expression Analysis (LTEA) Assay for Glutamate-cysteine ligase catalytic (GCLC) using HepaRG (AID 2283498). Summed up:
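HepaRG, 48 h exposure, 8-pt half-log series from 100 uM, 0.5% DMSO vehicle; TaqMan qRT-PCR for GCLC mRNA, housekeeping-normalized; bidirectional curve fit vs DMSO baseline.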

Read-out in experiment [17]: growth arrest and DNA damage 45 (GADD45G), GADD45G (gene 10912)
The experiment is described as follows: LTEA_HepaRG_GADD45G: Life Technologies and Expression Analysis (LTEA) Assay for growth arrest and DNA damage 45 (GADD45G) using HepaRG (AID 2283499). Summed up:
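Gain or loss of GADD45G mRNA, quantified by TaqMan qRT-PCR against three housekeeping genes, is fitted in both directions relative to 0.5% DMSO. Human HepaRG cultures receive test chemical for 48 h at up to 100 uM.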

Read-out in experiment [18]: Glutamate-cysteine ligase regulatory (GCLM), GCLM (gene 2730)
The experiment is described as follows: LTEA_HepaRG_GCLM: Life Technologies and Expression Analysis (LTEA) Assay for Glutamate-cysteine ligase regulatory (GCLM) using HepaRG (AID 2283500). The gist of the method:
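Endpoint is GCLM transcript level by qRT-PCR, normalized to three housekeeping genes, after 48 h chemical exposure of human HepaRG cells (0.5% DMSO vehicle, top 100 uM, half-log dilutions). Fitting was bidirectional relative to DMSO.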

Read-out in experiment [19]: Glutathione S-transferase M3 (GSTM3), GSTM3 (gene 2947)
The experiment is described as follows: LTEA_HepaRG_GSTM3: Life Technologies and Expression Analysis (LTEA) Assay for Glutathione S-transferase M3 (GSTM3) using HepaRG (AID 2283501). Summed up:
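HepaRG, plated 48 h, then serum-free induction medium; test chemical 48 h, duplicate; 100 uM top, half-log x8, 0.5% DMSO. Read-out: GSTM3 mRNA (TaqMan qRT-PCR, Fluidigm array). Bidirectional fit vs DMSO.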

Read-out in experiment [20]: CYP2C9 (gene 1559)
As to the kind of experiment: LTEA_HepaRG_CYP2C9: Life Technologies and Expression Analysis (LTEA) Assay for CYP2C9 using HepaRG (AID 2283484). The gist of the method:
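HepaRG, 48 h dosing, 8-pt half-log series, top 100 uM, 0.5% DMSO vehicle. Read-out: CYP2C9 transcript by TaqMan qRT-PCR, housekeeping-normalized (ACTB/GAPDH/POLR2A). Gain or loss fitted vs DMSO baseline.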

Sequence of Cytochrome P450 3A7 (Homo sapiens) (P24462 whole entry, looked up): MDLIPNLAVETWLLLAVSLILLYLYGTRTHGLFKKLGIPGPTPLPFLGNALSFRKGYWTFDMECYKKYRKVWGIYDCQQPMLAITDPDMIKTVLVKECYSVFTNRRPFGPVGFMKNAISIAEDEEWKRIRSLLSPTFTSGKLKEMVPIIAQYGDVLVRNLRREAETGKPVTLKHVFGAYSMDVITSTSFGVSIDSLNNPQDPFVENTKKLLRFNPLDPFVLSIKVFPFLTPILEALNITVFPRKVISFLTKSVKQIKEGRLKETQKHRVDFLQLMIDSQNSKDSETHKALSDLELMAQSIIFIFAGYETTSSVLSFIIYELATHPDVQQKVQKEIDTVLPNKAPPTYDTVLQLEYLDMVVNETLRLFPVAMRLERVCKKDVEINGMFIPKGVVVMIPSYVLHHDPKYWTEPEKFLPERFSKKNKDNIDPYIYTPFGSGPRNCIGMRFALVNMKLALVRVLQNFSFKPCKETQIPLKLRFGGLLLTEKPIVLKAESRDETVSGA
Sequence of Cytochrome P450 3A4 (Homo sapiens) (P08684 whole entry, looked up): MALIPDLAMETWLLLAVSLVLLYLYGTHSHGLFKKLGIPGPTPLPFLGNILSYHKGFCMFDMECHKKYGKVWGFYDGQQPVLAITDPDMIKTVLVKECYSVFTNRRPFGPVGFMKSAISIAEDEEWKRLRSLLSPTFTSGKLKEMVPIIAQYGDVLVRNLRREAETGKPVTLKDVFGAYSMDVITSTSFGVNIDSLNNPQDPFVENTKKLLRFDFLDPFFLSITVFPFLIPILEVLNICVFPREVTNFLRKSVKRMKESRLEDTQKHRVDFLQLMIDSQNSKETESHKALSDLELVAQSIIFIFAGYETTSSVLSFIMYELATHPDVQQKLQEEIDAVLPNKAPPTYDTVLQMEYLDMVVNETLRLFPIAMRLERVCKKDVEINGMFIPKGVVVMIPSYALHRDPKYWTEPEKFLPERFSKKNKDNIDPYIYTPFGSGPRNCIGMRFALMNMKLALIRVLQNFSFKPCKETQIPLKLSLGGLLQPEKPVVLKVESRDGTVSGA
Sequence of Cytochrome P450 2C19 (Homo sapiens) (P33261 whole entry, looked up): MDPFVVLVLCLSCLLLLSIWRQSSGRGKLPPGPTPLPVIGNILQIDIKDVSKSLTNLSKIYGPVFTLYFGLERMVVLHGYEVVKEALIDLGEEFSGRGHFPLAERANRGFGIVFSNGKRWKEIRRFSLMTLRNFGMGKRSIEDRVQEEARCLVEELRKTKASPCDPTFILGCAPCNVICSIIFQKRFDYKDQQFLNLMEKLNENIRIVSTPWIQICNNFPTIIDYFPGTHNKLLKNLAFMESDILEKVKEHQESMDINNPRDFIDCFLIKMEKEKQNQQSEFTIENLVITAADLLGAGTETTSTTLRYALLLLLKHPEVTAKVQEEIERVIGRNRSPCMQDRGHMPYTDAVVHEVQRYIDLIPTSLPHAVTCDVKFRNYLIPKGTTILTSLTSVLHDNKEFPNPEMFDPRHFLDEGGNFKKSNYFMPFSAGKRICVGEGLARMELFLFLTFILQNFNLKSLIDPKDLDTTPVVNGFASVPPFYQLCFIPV

`CCOC(=O)COc1cc(-c2nn(C)c(OC(F)F)c2Cl)c(F)cc1Cl`: the AC50 was 50 µM (active) in experiment [1]; 50 µM (active) in experiment [2]; 16.3 µM (active) in experiment [3]; 22.8 µM (active) in [5]; 30.1 µM (active) in experiment [10]. In addition, the call in experiment [4], in [6], in experiment [7], in experiment [8], in experiment [9] and in [11] was inactive. The molecule was classed as inactive in [12], in experiment [13], in experiment [14], in experiment [15], in experiment [16] and in [17]. Moreover, the call in [18] and in experiment [19] was inactive.
In the case of `CC[C@H](C)[C@H]1O[C@]2(C=C[C@@H]1C)C[C@@H]1C[C@@H](C/C=C(\C)[C@@H](O[C@H]3C[C@H](OC)[C@@H](O[C@H]4C[C@H](OC)[C@@H](NC)[C@H](C)O4)[C@H](C)O3)[C@@H](C)/C=C/C=C3\CO[C@@H]4[C@H](O)C(C)=C[C@@H](C(=O)O1)[C@]34O)O2`, the AC50 is 12.6 µM (active) in experiment [1]; 5.32 µM (active) in [3]; 11.7 µM (active) in [4]; 23.1 µM (active) in experiment [5]; 13.1 µM (active) in experiment [6]; 81.5 µM (active) in experiment [7]. Also, the half-maximal activity concentration (AC50) in [8] is 29 µM (active); in [9], 79.5 µM (active); in [10], 19.9 µM (active); in [11], 22.7 µM (active); in [12], 14.6 µM (active); in experiment [13], 7.23 µM (active). For the same molecule, the AC50 in experiment [16] is 50 µM (active); in experiment [17], 2.78 µM (active). Moreover, the molecule was classed as inactive in [2], in [14], in experiment [18] and in experiment [19].
With `CSc1nnc(C(C)(C)C)c(=O)n1N`, the results for the half-maximal activity concentration (AC50) in experiment [1] and in experiment [3] were 9.92 µM (active) and 23.2 µM (active), respectively. The result in experiment [2], in [20], in [4], in experiment [5], in experiment [6] and in experiment [7] was inactive. Besides, the outcome in experiment [8], in experiment [10], in experiment [11], in experiment [12], in experiment [13] and in experiment [14] was inactive. For the same molecule, the molecule was called inactive in experiment [15], in [16], in experiment [17], in experiment [18] and in experiment [19].

Values taken from PubChem BioAssay (EPA / NIEHS).
